Laboratory results from PubChem BioAssay (NCATS).
Records with an inconclusive call do not appear. Calls of active or inactive are those of the source. Unless noted, the call rests on the fitted dose curve; in most records, active means well fitted curve in the direction sought with a large enough effect; inconclusive means small, poorly fitted or top-dose-only effect, or another doubt; inactive means no such curve, though single readings can be large; an effect the other way counts as inactive or inconclusive.

Assays:
[1] = AP1 Signaling Pathway (AID 357; active means well fitted curve in either direction with a large enough effect, not every such curve was filed as active;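 further: ME-180 reporter cells stimulated with EGF at its EC50 level; on the % scale 0 is the no-effect control and ±100 the full control effect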); details: ME-180 AP-1-bla reporter, EGF-induced, beta-lactamase ratio, 5 h; at 7.69 µM (top of the series) unless noted
How it was run: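 AP-1-bla ME-180 cells, Opti-MEM + 0.5% dialyzed FBS, plated overnight 37 °C. Cpd titration + EC50 EGF, 5 h 37 °C. CCF4 2.5 h RT; ex 405, em 460/530 ratio → %activity, AC50.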

[2] = target: Cytochrome P450 1A2 (Homo sapiens) (UniProt P05177); assay: p450-cyp1a2 (AID 410; calls by dose curve; further: potency means the concentration at half of the fitted maximal effect;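 on activity change, negative = inhibition: -100% = full effect of reference inhibitor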)
Sequence of Cytochrome P450 1A2 (Homo sapiens) (P05177 whole entry, looked up): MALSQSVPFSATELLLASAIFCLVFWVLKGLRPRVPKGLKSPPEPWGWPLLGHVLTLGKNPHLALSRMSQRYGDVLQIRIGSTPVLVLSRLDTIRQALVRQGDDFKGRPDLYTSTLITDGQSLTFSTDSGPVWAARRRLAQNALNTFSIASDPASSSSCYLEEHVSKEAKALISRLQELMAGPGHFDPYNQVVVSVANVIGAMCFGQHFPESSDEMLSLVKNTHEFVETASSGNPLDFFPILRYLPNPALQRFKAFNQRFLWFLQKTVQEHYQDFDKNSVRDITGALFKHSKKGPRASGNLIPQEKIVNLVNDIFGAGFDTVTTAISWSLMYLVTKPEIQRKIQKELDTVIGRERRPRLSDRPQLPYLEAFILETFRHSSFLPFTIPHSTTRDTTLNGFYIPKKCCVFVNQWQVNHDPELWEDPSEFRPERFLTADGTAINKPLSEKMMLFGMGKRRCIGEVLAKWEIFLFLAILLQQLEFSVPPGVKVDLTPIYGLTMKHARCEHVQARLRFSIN
How it was run: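 Human CYP1A2 (20nM) demethylated Luciferin-ME at its Km (100uM) in 100mM KPO4. After 10 min compound preincubation, NADPH regeneration ran the reaction 60 min at room temperature. Luciferin was read by luminescence, normalized to 57 uM furafylline.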

[3] = NFAT Signaling Pathway (AID 444; active means well fitted curve in either direction with a large enough effect, not every such curve was filed as active;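 further: carbachol stimulus at about its EC50 of 1 µM final; on the % scale 0 is the no-effect control and ±100 the full control effect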); details: Jurkat NFAT-bla M1, carbachol, beta-lactamase ratio, 5 h; at 7.69 µM (top of the series) unless noted
How it was run: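 Jurkat cells carrying an NFAT-driven β-lactamase reporter and co-transfected muscarinic M1 receptor were treated with compound plus carbachol (1 uM final, an EC50 level) for 5 h at 37 °C. CCF4 loading followed for 1 h at RT; 460/530 nm ratio gave %activity.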

[4] = Stat Signaling Pathway (AID 446; active means well fitted curve in either direction with a large enough effect, not every such curve was filed as active;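 further: ME-180 cervical cancer cells given 40 pM IL-6 alongside compound; SIE-controlled beta-lactamase reporter measured as 460/530 nm FRET emission ratio; on the % scale 0 is the no-effect control and ±100 the full control effect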); details: ME-180 (cervical carcinoma) SIE beta-lactamase reporter, IL-6 stimulated, 5 h; at 7.69 µM (top of the series) unless noted
How it was run: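 IL-6/STAT signaling read in ME-180 cells via an SIE beta-lactamase reporter. Stimulus was 40 pM IL-6 (its AC50) for 5 hrs, so both activation and inhibition register.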

[5] = target: Mitogen-activated protein kinase 10 (Mus musculus) (UniProt Q61831); assay: JNK3 AlphaScreen Assay (AID 530; active means well fitted curve in either direction with a large enough effect, not every such curve was filed as active;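 further: kinase came from lysate of stimulated human HepG2 cells; signal reports phosphorylation of biotinylated GST-cJun 1-79 at Ser73 with 10 µM ATP; on the % scale 0 is the no-effect control and ±100 the full control effect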)
How it was run: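 JNK3 came from HepG2 lysates pre-activated with IL-1beta and TNF-alpha and phosphorylated biotinylated GST-cJun (1-79) at 10 uM ATP, pH 7.6, room temperature. Compounds were titrated. AlphaScreen signal used anti-phospho-cJun (Ser73) antibody.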

[6] = target: 3',5'-cyclic-AMP phosphodiesterase 4B (Homo sapiens) (UniProt Q07343); assay: qHTS Assay for Inhibitors of PDE-IV (AID 607; active means well fitted activation curve with a large enough effect in the main read-out, with a control signal flat, not every such curve was filed as active; further: % of control where 0% means no effect)
Sequence of 3',5'-cyclic-AMP phosphodiesterase 4B (Homo sapiens) (Q07343 whole entry, looked up): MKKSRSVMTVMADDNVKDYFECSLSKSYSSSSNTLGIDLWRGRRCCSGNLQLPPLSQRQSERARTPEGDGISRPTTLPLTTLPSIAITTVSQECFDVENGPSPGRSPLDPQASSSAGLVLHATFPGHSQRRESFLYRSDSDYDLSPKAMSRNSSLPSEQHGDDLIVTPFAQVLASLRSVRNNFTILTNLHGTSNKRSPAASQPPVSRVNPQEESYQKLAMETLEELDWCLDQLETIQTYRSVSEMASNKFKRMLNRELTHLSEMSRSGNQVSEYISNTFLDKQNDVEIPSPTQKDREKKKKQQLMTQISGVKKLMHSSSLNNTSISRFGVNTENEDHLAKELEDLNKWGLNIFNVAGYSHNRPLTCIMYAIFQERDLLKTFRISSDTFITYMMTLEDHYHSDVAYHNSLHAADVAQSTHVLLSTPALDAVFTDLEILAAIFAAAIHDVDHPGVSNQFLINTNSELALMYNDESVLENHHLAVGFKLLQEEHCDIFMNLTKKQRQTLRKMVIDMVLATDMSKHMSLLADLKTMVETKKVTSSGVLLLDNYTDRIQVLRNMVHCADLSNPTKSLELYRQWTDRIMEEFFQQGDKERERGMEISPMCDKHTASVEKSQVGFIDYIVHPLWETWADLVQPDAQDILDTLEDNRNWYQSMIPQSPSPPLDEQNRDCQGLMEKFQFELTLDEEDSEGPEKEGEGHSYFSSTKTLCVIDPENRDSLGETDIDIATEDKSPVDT
How it was run: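 Live HEK293 cells with a modified cyclic nucleotide-gated (CNG) channel report intracellular cAMP via membrane-potential dye fluorescence (ex 535/em 590 nm). Endogenous PDE-IV was targeted. Compounds were tested at up to 22.9 uM final; RO 20-1724 100 uM served as control.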

[7] = target: Guanine nucleotide-binding protein G(i) subunit alpha-1 (Homo sapiens) (UniProt P63096); assay: qHTS Assay for Inhibitors of RGS12 GoLoco Motif Activity (Green Fluorophore) (AID 879);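 further: 0% = labeled peptide with Gαi1 and full inhibition = labeled peptide alone without protein; negative values mean loss of peptide binding seen as reduced polarization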
Sequence of Guanine nucleotide-binding protein G(i) subunit alpha-1 (Homo sapiens) (P63096 whole entry, looked up): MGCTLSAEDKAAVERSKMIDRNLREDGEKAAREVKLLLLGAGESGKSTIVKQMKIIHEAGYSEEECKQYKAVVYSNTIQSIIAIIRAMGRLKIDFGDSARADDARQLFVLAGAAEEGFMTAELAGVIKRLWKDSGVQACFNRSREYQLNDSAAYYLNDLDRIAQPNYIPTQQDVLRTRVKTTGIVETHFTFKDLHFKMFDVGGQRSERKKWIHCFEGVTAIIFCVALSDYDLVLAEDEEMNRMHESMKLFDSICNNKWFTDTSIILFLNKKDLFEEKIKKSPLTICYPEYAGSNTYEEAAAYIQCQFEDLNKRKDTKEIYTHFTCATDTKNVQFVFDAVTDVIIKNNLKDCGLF
How it was run: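 Fluorescence polarization assay: 50 nM Gαi1 with 10 nM FITC-labeled RGS12 GoLoco peptide in 10 mM Tris pH 7.5, 150 mM NaCl, 0.1 mM GDP, 0.05% NP40, 10 min at room temperature with compound.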

[8] = target: Cytochrome P450 2C19 (Homo sapiens) (UniProt P33261); assay: qHTS Assay for Inhibitors and Substrates of Cytochrome P450 2C19 (AID 899); further: potency means the concentration at half of the fitted maximal effect; nearly all actives have a fitted effect of over 60% in size
Sequence of Cytochrome P450 2C19 (Homo sapiens) (P33261 whole entry, looked up): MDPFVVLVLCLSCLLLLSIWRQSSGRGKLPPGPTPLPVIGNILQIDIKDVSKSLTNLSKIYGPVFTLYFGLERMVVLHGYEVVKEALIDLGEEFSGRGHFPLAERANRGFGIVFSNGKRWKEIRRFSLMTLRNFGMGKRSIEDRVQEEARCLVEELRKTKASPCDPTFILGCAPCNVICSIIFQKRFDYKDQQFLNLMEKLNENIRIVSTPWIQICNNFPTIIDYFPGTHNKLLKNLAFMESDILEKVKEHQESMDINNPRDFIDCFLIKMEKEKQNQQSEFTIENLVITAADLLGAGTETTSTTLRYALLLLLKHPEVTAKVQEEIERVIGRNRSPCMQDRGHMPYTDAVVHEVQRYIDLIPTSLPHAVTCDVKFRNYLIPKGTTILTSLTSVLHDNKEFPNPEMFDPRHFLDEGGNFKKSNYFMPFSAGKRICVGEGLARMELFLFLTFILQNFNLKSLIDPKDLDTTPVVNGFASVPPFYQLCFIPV
How it was run: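 In 50mM KPO4, the reaction held 5nM enzyme and KM-level (10uM) Luciferin-H EGE; it ran 60 min at 37C after NADPH regeneration and a 10 min compound preincubation. Luminescence values were scaled to 57uM ketoconazole as complete inhibition.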

[9] = qHTS Assay for Identification of Small Molecule Agonists for Thrombopoietin (TPO) Signaling Pathway (AID 917); further: on the % scale 0 is the no-effect control and ±100 the full control effect
How it was run: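 Activators of TPO signaling were sought in murine Ba/F3 cells transfected with the human receptor, using a luciferase gene driven by the Glycoprotein IIb promoter; 24-hr compound exposure at 37 C alongside 26 pM TPO, in IL-3-free medium.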

[10] = target: Muscarinic acetylcholine receptor M1 (Rattus norvegicus) (UniProt P08482); assay: qHTS Assay for Antagonists of Acetylcholine Muscarinic M1 Receptor: Measurement of IP-One Response (AID 944); further: nearly all actives have a fitted effect of over 75% in size
Sequence of Muscarinic acetylcholine receptor M1 (Rattus norvegicus) (P08482 whole entry, looked up): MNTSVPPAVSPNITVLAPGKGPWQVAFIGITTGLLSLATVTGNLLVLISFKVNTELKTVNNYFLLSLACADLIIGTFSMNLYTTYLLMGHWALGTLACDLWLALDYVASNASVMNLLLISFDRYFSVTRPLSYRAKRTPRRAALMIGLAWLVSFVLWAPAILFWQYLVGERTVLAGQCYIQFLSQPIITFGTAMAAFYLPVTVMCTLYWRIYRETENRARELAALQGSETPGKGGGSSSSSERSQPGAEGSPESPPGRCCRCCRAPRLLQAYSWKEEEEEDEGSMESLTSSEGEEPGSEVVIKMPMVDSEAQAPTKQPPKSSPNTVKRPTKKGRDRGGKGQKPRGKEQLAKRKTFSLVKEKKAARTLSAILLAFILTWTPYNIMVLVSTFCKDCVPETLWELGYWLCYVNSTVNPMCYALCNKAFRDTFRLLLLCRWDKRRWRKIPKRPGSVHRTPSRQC
How it was run: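 CHO cells expressing rat M1 receptor, recovered overnight, were pre-incubated 10 min with compound, then stimulated 30 min with carbachol at EC80 (200 nM) in LiCl-containing buffer, pH 7.4. IP1 accumulation was read by HTRF (620/665 nm).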

[11] = target: Pyruvate kinase (Leishmania mexicana) (UniProt Q27686); assay: qHTS Validation Assay for Inhibitors of Leishmania Mexicana Pyruvate Kinase (AID 945);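 further: 0% = DMSO only neutral control wells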
Sequence of Pyruvate kinase (Leishmania mexicana) (Q27686 2-499 E452W): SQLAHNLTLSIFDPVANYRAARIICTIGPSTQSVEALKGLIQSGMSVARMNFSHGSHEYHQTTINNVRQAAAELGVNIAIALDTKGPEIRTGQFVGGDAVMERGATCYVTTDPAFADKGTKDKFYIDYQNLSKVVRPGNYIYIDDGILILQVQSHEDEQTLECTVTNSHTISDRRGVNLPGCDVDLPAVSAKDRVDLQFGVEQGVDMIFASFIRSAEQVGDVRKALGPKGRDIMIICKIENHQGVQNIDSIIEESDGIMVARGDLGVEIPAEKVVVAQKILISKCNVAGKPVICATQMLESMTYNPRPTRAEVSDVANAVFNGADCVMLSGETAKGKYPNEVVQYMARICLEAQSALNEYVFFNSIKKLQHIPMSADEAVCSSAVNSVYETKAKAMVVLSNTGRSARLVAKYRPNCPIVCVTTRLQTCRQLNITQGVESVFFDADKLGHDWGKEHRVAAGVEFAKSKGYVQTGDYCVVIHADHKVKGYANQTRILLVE
How it was run: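 qHTS eight-point titrations against 0.2 nM LmPYK (E451W) in imidazole buffer pH 7.2 with 0.5 mM PEP, 0.1 mM ADP; 1 h, room temperature. Readout: PKLight luminescence, normalized to neutral DMSO wells.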

[12] = target: Pyruvate kinase PKM (Homo sapiens) (UniProt P14618); assay: qHTS Assay for Activators of Human Muscle Pyruvate Kinase (AID 954; active means well fitted curve in the direction sought with a large enough effect, not every such curve was filed as active;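 further: 0% = uninhibited enzyme and -100% = no enzyme or full thiadiazolimine inhibition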)
Sequence of Pyruvate kinase PKM (Homo sapiens) (P14618 whole entry, looked up): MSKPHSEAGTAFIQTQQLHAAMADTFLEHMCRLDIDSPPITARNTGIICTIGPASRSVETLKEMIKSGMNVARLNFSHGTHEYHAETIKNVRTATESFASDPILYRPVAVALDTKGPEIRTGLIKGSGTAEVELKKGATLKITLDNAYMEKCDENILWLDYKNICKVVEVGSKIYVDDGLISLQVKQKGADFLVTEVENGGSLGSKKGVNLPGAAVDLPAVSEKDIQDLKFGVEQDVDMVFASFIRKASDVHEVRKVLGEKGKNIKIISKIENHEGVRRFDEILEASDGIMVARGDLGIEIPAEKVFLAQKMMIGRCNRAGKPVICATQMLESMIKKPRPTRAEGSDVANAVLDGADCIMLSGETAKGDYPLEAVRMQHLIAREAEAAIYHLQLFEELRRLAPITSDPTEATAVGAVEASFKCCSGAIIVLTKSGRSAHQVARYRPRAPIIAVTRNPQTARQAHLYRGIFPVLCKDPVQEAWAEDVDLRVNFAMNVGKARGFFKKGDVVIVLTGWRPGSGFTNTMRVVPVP
How it was run: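 Enzyme was run at intermediate activity so both inhibitors and activators could be detected. ATP formed from ADP and PEP by 0.1 nM human PKM2 during a 1 h room-temperature incubation was quantified by coupled luciferase luminescence.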

[13] = target: Alpha-galactosidase A (Homo sapiens) (UniProt P06280); assay: Counterscreen for Glucocerebrosidase Inhibitors: qHTS Assay for Human alpha-Galactosidase at pH 4.5 (AID 992); further: 0% is about no effect
Sequence of Alpha-galactosidase A (Homo sapiens) (P06280 whole entry, looked up): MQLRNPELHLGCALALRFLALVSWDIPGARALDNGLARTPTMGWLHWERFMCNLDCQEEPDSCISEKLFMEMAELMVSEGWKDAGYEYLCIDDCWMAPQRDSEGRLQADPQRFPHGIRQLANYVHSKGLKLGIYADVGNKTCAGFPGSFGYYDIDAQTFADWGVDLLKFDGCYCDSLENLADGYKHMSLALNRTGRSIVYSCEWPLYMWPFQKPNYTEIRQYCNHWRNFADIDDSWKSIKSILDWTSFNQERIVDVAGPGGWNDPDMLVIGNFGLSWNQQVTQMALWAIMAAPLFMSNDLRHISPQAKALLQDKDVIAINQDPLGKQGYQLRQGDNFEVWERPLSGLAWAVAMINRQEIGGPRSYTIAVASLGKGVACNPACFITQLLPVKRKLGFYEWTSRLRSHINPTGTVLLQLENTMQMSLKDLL
How it was run: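 Read-out is 4-methylumbelliferone fluorescence (365 nm excitation, 440 nm emission) after a pH 10 NaOH/glycine stop. Reactions held 2 nM enzyme and 80 uM substrate at pH 4.5 for 20 min at room temperature.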

[14] = target: alpha-glucosidase (Oryza sativa, rice) (UniProt Q653V4); assay: Counterscreen for Glucocerebrosidase Inhibitors: qHTS Assay for Rice alpha-Glucosidase at pH 5.0 (AID 997);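 further: 0% = full activity with enzyme and -100% = basal without enzyme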
How it was run: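 Rice alpha-glucosidase (4 nM final) with 400 uM 4-methylumbelliferyl-alpha-D-glucopyranoside in citrate buffer pH 5.0, 20 min at room temperature, stopped at pH 10; fluorescence 365/440 nm, compounds 0.7 nM–77 uM, AC50 from Hill fits.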

[15] = target: Glucocorticoid receptor (Homo sapiens) (UniProt P04150); assay: GR-GFP Redistribution (AID 450;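 active means compounds whose dose series gives a full or clear partial fitted curve of increased nuclear translocation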; further: potency means the concentration at half of the fitted maximal effect); details: U2OS GR-GFP nuclear translocation, laser cytometry, 2 h
Sequence of Glucocorticoid receptor (Homo sapiens) (P04150 whole entry, looked up, the tested form may be a part): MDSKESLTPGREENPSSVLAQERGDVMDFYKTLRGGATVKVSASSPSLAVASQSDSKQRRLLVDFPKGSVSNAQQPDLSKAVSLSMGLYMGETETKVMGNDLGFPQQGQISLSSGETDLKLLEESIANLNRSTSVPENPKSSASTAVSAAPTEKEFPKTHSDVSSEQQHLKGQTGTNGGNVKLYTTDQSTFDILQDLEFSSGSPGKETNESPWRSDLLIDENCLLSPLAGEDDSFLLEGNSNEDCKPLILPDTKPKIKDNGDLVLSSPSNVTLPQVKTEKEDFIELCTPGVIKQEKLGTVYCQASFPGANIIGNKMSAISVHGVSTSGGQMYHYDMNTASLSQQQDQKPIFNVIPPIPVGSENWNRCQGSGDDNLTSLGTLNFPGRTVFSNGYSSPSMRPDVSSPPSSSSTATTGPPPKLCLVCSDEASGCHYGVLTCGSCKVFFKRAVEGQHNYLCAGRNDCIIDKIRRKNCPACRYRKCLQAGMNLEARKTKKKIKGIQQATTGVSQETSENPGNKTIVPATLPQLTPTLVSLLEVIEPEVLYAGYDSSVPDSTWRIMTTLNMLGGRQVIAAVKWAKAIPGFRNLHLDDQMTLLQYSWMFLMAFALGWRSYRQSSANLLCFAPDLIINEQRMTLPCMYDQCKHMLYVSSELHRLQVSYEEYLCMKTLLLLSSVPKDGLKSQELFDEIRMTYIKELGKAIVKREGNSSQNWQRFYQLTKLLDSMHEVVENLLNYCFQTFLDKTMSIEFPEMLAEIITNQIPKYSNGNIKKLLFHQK

[16] = target: Glucocorticoid receptor (Homo sapiens) (UniProt P04150); assay: GR-EFC Redistribution (AID 451; calls by dose curve; further: potency means the concentration at half of the fitted maximal effect); details: CHO-K1 GR-EFC translocation, beta-gal luminescence, 2 h
How it was run: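 CHO-K1 cells stably expressing nuclear-localized β-gal enzyme acceptor and GR fused C-terminally to the enzyme donor fragment; ligand-driven nuclear translocation restores β-gal by complementation. Compounds titrated up to 46 uM final, 2 h at 37 °C; luminescence read.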

C[C@H](N)C(=O)OC(C)(C)Cc1ccc(Cl)cc1
inactive: activity change, negative = inhibition [1] 9.46% [at 38 µM] | activity change, negative = inhibition [3] 18.9% [at 38 µM] | activity, negative = inhibition [4] 24.9% [at 38 µM] | Potency [5] | Potency [6] | outcome [7] | outcome [9] | Potency [10] | outcome [11] | outcome [12] | outcome [13] | Potency [14]
active: Potency [2] 0.631 µM | Potency [8] 3.98 µM

CNC(=O)[C@@H]1O[C@@H](n2cnc3c(N)ncnc32)[C@@H](O)[C@H]1O
inactive: activity change, negative = inhibition [1] -10.7% [at 38 µM] | Potency [2] | activity change, negative = inhibition [3] 6.42% [at 38 µM] | Potency [15] > 46 µM | Potency [16] > 46 µM | Potency [5] | outcome [7] | outcome [9] | outcome [11] | outcome [12] | Potency [14]
